Test results as given in PubChem BioAssay AID1259240 (Keith Lab, Institute of Cancer Science, University of …, 2017).
Unmarked numbers belong to inactive results. Activity calls are given as the source filed them. No stated cut-off is given here; in the data, active means fold change mostly below about -2 (no sharp cut-off); inactive means mostly above about -1.8.

experiment: modulation of TERT promoter-driven luciferase – cell-based, luciferase reporter, human, primary screen (AID 1259240); conditions: A2780 TERT promoter luciferase reporter, 16 h; at 20 µM, fold versus average of vehicle-only wells

| SMILES | fold change | outcome |
| --- | --- | --- |
| Cc1c(Cl)cccc1NS(=O)(=O)c1cccc2cccnc12 | -1.05 |  |
| CC1CN(C2=NC(=O)/C(=C/c3ccccc3Br)S2)CC(C)O1 (centres undefined) | -1.41 |  |
| Cn1c(=O)cc(SCC(=O)Nc2nc3ccccc3[nH]2)c2ccccc21 | -1.01 |  |
| COc1ccc(C2CC(c3cccs3)=NN2C(=O)CSc2ncnc3ccccc23)cc1 (centres undefined) | 1.14 |  |
| Cc1cc(C)cc(NC(=O)CC(C)CC2=NS(=O)(=O)c3ccccc3N2)c1 (centres undefined) | -1.03 |  |
| CCOc1cc(C2NC(=O)c3n[nH]c(C)c32)ccc1O (centres undefined) | 1.27 |  |
| COc1ccc(Nc2c(-c3ccc(C)o3)nc3ncccn23)cc1OC | -1.44 |  |
| CS(=O)(=O)Nc1ccc(C2=NN(S(C)(=O)=O)C(c3ccccc3)C2)cc1 (centres undefined) | 1.5 |  |
| CCSC1=NSC2=NC(=O)/C(=C\c3coc4ccccc4c3=O)C(=N)N12 | 1.16 |  |
| Cc1ccc2nc(NC3=NCN(Cc4ccco4)CN3)nc(C)c2c1 | 1 |  |
| COc1ccc2c(=O)c(Oc3ccc(C)cc3)c(C(F)(F)F)oc2c1 | -1.15 |  |
| COCCNC(=O)Cn1cc(/C=C2/C(=O)N(C)c3ccccc32)c2cc(Br)ccc21 | -1.01 |  |
| O=C(CN1C(=O)COc2ccc(S(=O)(=O)N3CCOCC3)cc21)NCc1ccc2c(c1)OCO2 | 1.18 |  |
| O=C1CC(c2cc(Br)cs2)c2cc3c(cc2N1)OCO3 (centres undefined) | 1.13 |  |
| CC(=O)c1ccc(N2CCN(C(=O)CCCc3nnc4n5nc(C)nc5c5ccccc5n34)CC2)cc1 | -1.6 |  |
| CCOC(=O)c1c(NC(=O)CSc2ncccn2)sc(C(C)=O)c1C | -1.02 |  |
| CC1(C)CNC(=O)c2sc(NC(=O)CN3CCOCC3)nc2C1 | -1.75 |  |
| CC(C)C(C(=O)O)N1C(=O)/C(=C/c2cccs2)SC1=S (centres undefined) | -3.32 (active) |  |
| O=C(Cn1ncc2c3ccccc3n(Cc3ccccc3)c2c1=O)N1CCOCC1 | -1.17 |  |
| Cc1cc(C)cc(CC(CC(=O)Nc2nccs2)C(=O)Nc2nccs2)c1 (centres undefined) | 1.18 |  |

| SMILES | fold change | outcome |
| --- | --- | --- |
| CSc1ccc(CCNc2ccc3nnc(-c4ccccc4)n3n2)cc1 | 1.07 |  |
| COCCCN1CN=C(Nc2nc(C)c3ccc(C)cc3n2)NC1 | -1.94 |  |
| CC(C)CCNS(=O)(=O)c1ccc2c(c1)n(C)c(=O)c(=O)n2C | 1.28 |  |
| CC(C)C(NS(=O)(=O)c1cccc2nsnc12)C(=O)N1CCCCCC1 (centres undefined) | 1.11 |  |
| CC1CCN(C(=O)Cn2cc(/C=C3/C(=O)Nc4ccccc43)c3ccccc32)CC1 | 1.13 |  |
| FC(F)(F)c1cccc(N2CCN(c3ccc4nncn4n3)CC2)c1 | -1.15 |  |
| COc1ccc(-c2nc(CSc3nc4ccncc4[nH]3)c(C)o2)cc1 | -1.53 |  |
| CCN(CC)CCNC(=O)CN1C(=O)COc2ccc(S(=O)(=O)N3CCOCC3)cc21 | -1.1 |  |
| CCOC(=O)c1c(C=O)c2ccccc2n1C | 1.15 |  |
| COc1cccc(/C=c2\sc3nc(-c4ccco4)nn3c2=O)c1OC | 1.43 |  |
| O=c1oc2cc(O)ccc2cc1-c1nnc(Nc2ccccc2)s1 |  | active |
| CC(C)CNC(=O)CCN1C(=O)c2ccccc2S1(=O)=O | -2.25 (active) |  |
| O=C(CCN1C(=O)c2ccccc2S1(=O)=O)Nc1cc(Cl)ccc1Cl | 1.22 |  |
| CC1CCC(NS(=O)(=O)c2cccc3cccnc23)CC1 (centres undefined) | -2.05 (active) |  |
| COc1ccccc1CNc1nc2ccccc2n2nnnc12 | -3.71 (active) |  |
| c1ccc(-c2nnc3ccc(N4CCC5(CC4)OCCO5)nn23)cc1 | 1.02 |  |
| COc1nc(NC(C)(C)C)nc(Oc2ccc(=O)[nH]n2)n1 | 2 (active) |  |
| O=C(CSc1nc(-c2ccc(F)cc2)cc(C(F)(F)F)n1)NCCCn1ccnc1 | -1.16 |  |
| O=C(Cc1ccc(NC2=NC3CS(=O)(=O)CC3S2)cc1)NCc1ccco1 (centres undefined) | -1.32 |  |
